# The list is not random: actives were taken first. Their share in the collection is about 2.4%.
# HSF1 inh – HSF1 inhibitors in luciferase reporter cells, primary screen, cell-based, NIH3T3, luminescence; NIH3T3-HGL HSE-luciferase, MG132-induced, luminescence 8 h; stronger effect = lower value; 300,000 compounds, 0.77% hits; activity change, negative = inhibition, % at 7.5 µM (by protocol);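 active = more than half of replicate wells show activity change below -50%, luminescence cut by over half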;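 also: luciferase reports HSF-1 transcriptional activity via heat shock element; 0% = median of DMSO wells and -100% = zero luminescence signal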
# C8 TRAIL sens – viability loss with TRAIL in NB7+C8 cells, primary screen, TRAIL sensitizer project, cell-based, ATPlite luminescence; 360,000 compounds, 1% hits; inhibition (viability loss, TRAIL sensitization), % at 10 µM;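 active = compounds causing at least 50% loss of cell viability in the single-dose screen, relative to plate controls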
# PPC-1+TRAIL kill – compounds killing PPC-1 cancer cells with TRAIL present, primary screen, TRAIL potentiator project, ATPLite luminescence, uHTS. 220,000 compounds, 0.41% hits. cell killing (% activity), % at 4 µM or 5 µM. AID 1443, 2008. PPC-1 cells + TRAIL, ATPLite viability luminescence;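 active = cell killing above 50% in the first pass at 4 µM, then a duplicate retest at 5 µM averaging 50% or more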;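 also: plate controls were cells with TRAIL plus DMSO for no effect and medium-only wells lacking cells for full effect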
# STAT1 blocker – STAT1 signaling inhibitors, primary screen, cell-based, HTS, luciferase reporter; NIH 3T3 STAT1-luciferase reporter, IFN-gamma, luminescence; inhibition, % at 5.5 µM; 200,000 compounds, 0.35% hits; AID 920, 2007;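 active = inhibition above a set limit, the mean inhibition across all tested compounds plus 3 SD, cut at about 34% in these data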;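 also: 0% = IFN-gamma with DMSO and 100% = IFN-gamma with 300 µM nifuroxazide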
# HSP90 refold inh – HSP90 inhibitors, primary screen, cell lysate, luminescence | Heat shock protein HSP 90 (rabbit reticulocyte lysate; luciferase refolding) | Rabbit reticulocyte lysate, luciferase refolding luminescence, 3 h | inhibition, % at 5.6 µM | 290,000 compounds, 0.91% hits | AID 1789, 2009;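 active = inhibition above the screen-wide mean plus 3 SD, computed separately per campaign, cut at about 16% in these data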;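 also: 0% = DMSO wells and 100% = 60 µM geldanamycin wells; inhibitors lower the luminescence because luciferase stays unfolded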
# STAT3 inh – IL-6 driven STAT3 reporter inhibitors, primary screen, U3A cells, luciferase, luminescence, MLSCN library. IL-6 STAT3-luciferase reporter; host cell line lacks STAT1. inhibition, % at 5.5 µM. 190,000 compounds, 0.89% hits;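 active = inhibition above the mean inhibition across all screened compounds plus 3 SD, cut at about 44% in these data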;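 also: 0% = DMSO only wells and 100% = 100 µM nifuroxazide control wells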
# PPC-1 tox – cytotoxicity in PPC-1 cells, confirmation, cytotoxicity control for TRAIL apoptosis potentiator project, cell-based, ATP content luminescence; shares compounds with PPC-1+TRAIL kill; PPC-1 viability, ATPlite luminescence, overnight; cytotoxicity, % at 5 µM; 1,200 compounds, 50% hits;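 active = reconfirmed compounds whose average cytotoxicity reaches 50% or more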;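 also: 0% = DMSO-treated cells and 100% = wells holding medium but no cells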
# An asterisk follows results filed as active; nt = no result shown.
SMILES,HSF1 inh,C8 TRAIL sens,PPC-1+TRAIL kill,STAT1 blocker,HSP90 refold inh,STAT3 inh,PPC-1 tox
CCN(C(=O)c1ccco1)c1nnc(-c2ccc(OC)cc2)s1,14,69*,68*,-4,4,29,70*
Cc1ccc(NC(=O)c2ccc(NCCCN3CCOCC3)c([N+](=O)[O-])c2)cc1Cl,2,15,21,4,-3,-6,nt
COc1cccc(-c2nnc3n2N=C(c2cc(OC)ccc2OC)CS3)c1,-7,7,24,-4,-1,-1,nt
C[C@H](O)[C@@H]1C(=O)N2CCc3ccc(-c4ccccc4)cc3[C@@H]2C[C@@H]1N(C)C(=S)Nc1ccc(F)cc1,nt,-7,nt,nt,nt,nt,nt
O=C(Nc1ccc(C(=O)NCCCN2CCCCC2)cc1)C1=CSCCO1,2,-3,nt,nt,-3,nt,nt
COc1ccc(/C=N/N2CCN(c3ccccc3OC)CC2)cc1OC,0,-5,11,-8,2,15,nt
COc1cccc(/C=N/NC(=O)C(c2ccncc2)N2CCOCC2)c1 (stereo not given),4,-4,11,nt,-1,nt,nt
Cc1cc(C)cc(OCC(=O)NC2=NCCS2)c1,-8,3,-3,-4,-1,7,0
CCCC1=Nc2cc(C(=O)NCCCN3CCOCC3)ccc2Sc2ccccc21,2,12,nt,nt,-4,nt,nt
O=C1c2ccccc2C(=O)C1c1ccncc1,14,57*,59*,-29,15,36,58*
Cc1onc(-c2ccc(Cl)cc2Cl)c1C(=O)/C=C/N(C)C,2,-4,-5,nt,-2,nt,nt
Cc1cc(C(=O)N2CCC2(C)C(=O)Nc2cccc3c2CCCC3)nn1C (stereo not given),nt,-23,nt,nt,nt,nt,nt
CN(Cc1ccc(Cl)s1)C(=O)CN1C(=O)N(C)C2(CCCCC2)C1=O,nt,-6,nt,nt,nt,nt,nt
CCOc1cccc2sc(Cl)nc12,-9,-23,5,7,-1,6,4
COc1ccc(C(=S)N2CCN(c3ccccc3C)CC2)cc1OC,nt,12,nt,nt,nt,nt,nt
Cc1ccc(-c2nc(-c3ccccn3)no2)cc1Cl,-31,87*,88*,79*,64*,99*,88*
COc1ccc(NC(=O)c2cc(C3CCCCN3C(=O)c3ccc(NC(C)=O)cc3)on2)c(C)c1 (stereo not given),nt,-6,nt,nt,nt,nt,nt
CC(CCc1ccccc1)NC(=O)COC(=O)c1ccc([N+](=O)[O-])cc1 (stereo not given),-1,-2,nt,nt,-6,nt,nt
O=C(N/N=C/c1ccc(Cl)c([N+](=O)[O-])c1)c1cc(-c2ccc3c4c(cccc24)CC3)n[nH]1,-3,10,42,nt,0,nt,33
COCC1OC(OC(C)C(O)c2cnc3nc(N)[nH]c(=O)c3n2)C(O)C(OC)C1O (stereo not given),nt,3,nt,nt,nt,nt,nt
Cc1ccc(OCc2cc(C(=O)N(C)CCc3ccccn3)no2)cc1C,13,13,nt,nt,0,nt,nt
O=C(Nc1nc(-c2ccccn2)cs1)C12CC3CC(CC(O)(C3)C1)C2,8,60*,45,-13,3,-9,40
COc1ccc(CC(N)c2csc(NC(=O)Nc3ccccc3Oc3ccccc3)n2)cc1 (stereo not given),nt,43,nt,nt,nt,nt,nt
C[C@H](CO)N1C[C@H](C)[C@@H](CN(C)C(=O)OCc2ccccc2)OCc2cn(nn2)CCCC1=O,nt,6,nt,nt,nt,nt,nt
O=C(/C=C/[C@H]1O[C@@H](n2ccc(=O)[nH]c2=O)[C@H](O)[C@@H]1O)N1CCN(Cc2ccc(F)cc2)CC1,nt,-9,nt,nt,nt,nt,nt
Cc1noc(C)c1CSc1nc2ccccc2[nH]1,2,4,14,6,1,25,nt

# Assay outcomes as filed in PubChem.
